The list is a sample of the results.
DRD3 agonist: D3 dopamine receptor (human) agonism; P35462; D3R DiscoveRx beta-arrestin cells, luminescence, 90 min; max activation, %; hit rate 0.58% among 410,000; in the data active = max activation above about 30%
Target sequence (P35462 whole entry, looked up): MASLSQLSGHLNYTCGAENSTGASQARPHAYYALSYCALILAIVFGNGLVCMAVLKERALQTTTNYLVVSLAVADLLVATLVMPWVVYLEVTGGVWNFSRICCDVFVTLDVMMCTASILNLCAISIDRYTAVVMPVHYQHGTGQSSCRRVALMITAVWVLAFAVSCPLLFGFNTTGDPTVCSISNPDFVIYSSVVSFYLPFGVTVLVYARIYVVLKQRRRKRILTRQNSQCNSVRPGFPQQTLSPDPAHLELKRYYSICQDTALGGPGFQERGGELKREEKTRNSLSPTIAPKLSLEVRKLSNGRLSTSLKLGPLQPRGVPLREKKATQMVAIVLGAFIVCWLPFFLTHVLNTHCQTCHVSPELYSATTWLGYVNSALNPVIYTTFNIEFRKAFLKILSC
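Agonist mode: compounds and dopamine controls were applied to plated cells for 90 min at 37 degrees C after an overnight attachment at 1500 cells/well. Luminescent read-out followed 30 - 60 minutes at room temperature with DiscoveRx detection reagent.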
DRD3 antagonist: antagonists of human D3 dopamine receptor; P35462; D3R cells, DiscoveRx beta-arrestin luminescence, antagonist mode; hits give low values; max response, negative = inhibition, %; hit rate 2.5% among 360,000; AID 652054; in the data active = max response below about -50%; inconclusive = no clear call, values can overlap the other calls
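Cells plated overnight at 1500 cells/well, then exposed to library compounds with dopamine controls for 90 minutes at 37 degrees C. DiscoveRx reagent added for 30–60 minutes at room temperature; luminescence read, quantitative HTS format.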
S2 tox: viability counter-screen for ATXN expression inhibitors. S2 cells (HEK-293 line with an ATXN2-luciferase reporter) viability, CellTiter-Fluor protease fluorescence, 24 h. Potency, µM (top dose mostly 56.7 µM), usual class: cytotoxic. hit rate 0.49% among 400,000. AID 651635; note: nearly all actives have a fitted effect of over 40% in size
ATXN2 expr inh: inhibitors of ATXN2 expression. HEK-293 ATXN2-luciferase reporter, luminescence, 24 h. Potency, µM (top dose mostly 57 µM), actives largely listed as inhibitors. hit rate 0.72% among 360,000; note: nearly all actives have a fitted effect of over 55% in size
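qHTS (up to 57 uM final) was run with 24 h compound exposure of reporter cells at 37 °C. Each well was multiplexed: SteadyGlo luminescence measured ATXN2-luciferase expression after a fluorogenic Gly-Phe-AFC viability readout (25 uM final).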
IL-1B inflam inh: inflammasome signaling inhibition, IL-1 beta readout; THP-1 LPS/ATP IL-1B secretion, AlphaLISA, 16 h; hits give low values; activity change, % at 57.5 µM; hit rate 4.7% among 360,000; in the data active = activity change below about -50%; inconclusive = mostly about -30% to -49%
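Secreted IL-1B measured by AlphaLISA bead assay after 16 h compound exposure of THP-1 cells; compounds (final up to 57.5 uM) added 1 h before LPS (250 ng/mL) and ATP (1.25 mM) stimulation; lower signal means less secretion.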
a7 integrin act: activators of alpha7 integrin expression for muscular dystrophy. Potency, µM (series often up to 38.3 µM), usual class: activators. alpha7betagal myoblasts, beta-gal FDG fluorescence, 48 h. hit rate 0.064% among 350,000; note: nearly all actives have a fitted effect of over 60% in size
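Alpha7betagal+/- myoblasts (passage 13) were plated 16-24 hr, then exposed to compounds (1:260 dilution of DMSO stock) for 48 hours at 37C. After MPER lysis, β-galactosidase reporter activity was read as FDG fluorescence (ex 480/em 540) after 30 minutes.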
SKNSH spheroid: SK-N-SH 3D spheroid viability loss; shares compounds with ATXN2 expr inh; SK-N-SH 3D spheroid viability, PI/Hoechst imaging, 72 h; Potency, µM (highest dose often 30.7 µM), hits mostly inhibitors; hit rate 70% among 65
SJ-GBM2 3D tox: reduced viability of SJ-GBM2 3D spheroids, orthogonal test | shares compounds with ATXN2 expr inh | SJ-GBM2 3D spheroid viability, PI/Hoechst imaging, 72 h | Potency, µM (titrated, usually from 30.7 µM), most hits filed as inhibitors | hit rate 80% among 65 | AID 1347136
Daoy 3D tox: Daoy 3D spheroid viability loss | shares compounds with ATXN2 expr inh | Daoy 3D spheroid viability, PI/Hoechst imaging, 72 h | Potency, µM (titrated, usually from 30.7 µM), usual class: inhibitors | hit rate 50% among 65
TC32 3D caspase: TC32 spheroid caspase-3/7 activation, orthogonal screen | shares compounds with ATXN2 expr inh | TC32 3D spheroids, caspase-3/7 fluorescence imaging, 24 h | Potency, µM (titrated, usually from 30.7 µM), actives largely listed as inhibitors | hit rate 30% among 65 | AID 1347138
TC32 3D tox: reduced viability of TC32 3D spheroids, orthogonal test. shares compounds with ATXN2 expr inh. AID 1347139. hit rate 60% among 65. TC32 3D spheroid viability, PI/Hoechst imaging, 72 h. Potency, µM (titrated, usually from 30.7 µM), actives largely listed as inhibitors
MG63 3D tox: MG-63 (6-TG R) 3D spheroid viability loss | shares compounds with ATXN2 expr inh | MG-63 (6-TG R) 3D spheroid viability, PI/Hoechst imaging, 72 h | Potency, µM (series often up to 30.7 µM), actives largely listed as inhibitors | hit rate 50% among 65 | AID 1347140
RD spheroid: kills RD rhabdomyosarcoma spheroids in orthogonal 3D test; shares compounds with ATXN2 expr inh; RD rhabdomyosarcoma 3D spheroid viability, PI/Hoechst imaging, 72 h; Potency, µM (doses to about 30.7 µM), actives largely listed as inhibitors; hit rate 50% among 65
Hits are given with their value; . = inactive; ? = inconclusive; / = no result given; ! = not active in a repeat. Unless noted, calls come from the whole dose curve; as a rule, active = well fitted curve in the direction sought with a large enough effect; inconclusive = small, poorly fitted or top-dose-only effect, or another doubt; inactive = no such curve, though single readings can be large; an effect the other way counts as inactive or inconclusive.

SMILES | DRD3 agonist | DRD3 antagonist | S2 tox | ATXN2 expr inh | IL-1B inflam inh | a7 integrin act | others
O=c1[nH]c2ccccc2n1C1CCN(C(c2ccccc2)c2nnnn2-c2ccc3c(c2)OCCO3)CC1 (centres undefined) | . | . | / | ? | . | /
COc1ccc(-n2nnnc2C(c2ccccc2)N2CCC(n3c(=O)[nH]c4ccccc43)CC2)cc1 (centres undefined) | . | . | ? | ? | ? | /
CCOC(=O)c1c(/N=C/C2C(=O)NC(=S)NC2=O)sc2c1CCC2 | . | . | . | . | . | .
CS(=O)(=O)NNP(=O)(NNS(C)(=O)=O)NC(=O)c1ccc(Br)cc1 | . | . | . | . | . | .
CCOP(=S)(OCC)O/N=C(\C#N)c1ccccc1 | . | / | . | . | / | /
CCC(C)C1NC(=O)C(C(C)=O)=C1O (centres undefined) | . | . | . | . | . | .
C[C@]12CC[C@@H](O)C[C@@H]1CC[C@@H]1[C@@H]2CC[C@]2(C)C(=O)CC[C@@H]12 | . | . | . | . | . | /
O=c1[nH]c2ccc(Cl)cc2c(N[C@@H]2CN3CCC2CC3)c1-c1nc2ccccc2[nH]1 | / | / | / | 0.068µM | / | / | SKNSH spheroid=0.13µM;SJ-GBM2 3D tox=0.091µM;Daoy 3D tox=0.72µM;TC32 3D caspase=18µM;TC32 3D tox=13µM;MG63 3D tox=6.4µM;RD spheroid=?
O=c1[nH]c(=O)n(-c2cccc3ccccc23)c(O)c1/C=N/N1CCCCC1c1cccnc1 (centres undefined) | . | . | . | / | . | .
CC(C)(C)n1nnnc1C(c1cccc2ccccc12)N1CCC2(CC1)C(=O)NCN2c1ccccc1 (centres undefined) | . | . | / | ? | . | /
NN=C1C(Cl)=C(Cl)C(Cl)=C1Cl | . | . | . | / | ? | .
CC(C)NCC(O)c1ccc([N+](=O)[O-])cc1 (centres undefined) | . | / | . | . | / | /
C#C[C@]1(O)CC[C@H]2[C@@H]3CCC4=CC(=O)CC[C@]4(C)[C@H]3CC[C@@]21C | . | . | . | . | . | /
C[C@H]1[C@@H](c2ccccc2)O[C@@H](c2ccccc2Br)N1C | . | . | . | . | . | .
CCCCn1c(O)c(C(C)=NCCCN(C)C)c(=O)[nH]c1=O | . | . | . | . | . | .
CN1CCN(Cc2nc3ccccc3n2C)CC1 | . | . | ? | . | . | .
CCC1CN1P(=O)(N1CCCC1)N1CC1CC (centres undefined) | . | . | . | . | . | .
O=P(Nc1cccnc1)(Oc1ccccc1)Oc1ccccc1 | . | . | . | . | . | .
CCc1ccccc1NC(=O)N1C[C@H]2C[C@@H](C1)c1cccc(=O)n1C2 | . | . | . | . | . | .
CN(C)C(=O)Oc1ccc(C(=O)c2ccccc2)cc1 | . | . | . | . | . | .
COC(=O)C1=CCCN(C)C1 | . | . | . | . | . | / | SKNSH spheroid=13µM;SJ-GBM2 3D tox=?;Daoy 3D tox=.;TC32 3D caspase=?;TC32 3D tox=4.1µM;MG63 3D tox=.;RD spheroid=.
CCOC(=O)c1c(C)n(Cc2ccc(F)cc2)c2ccc(O)cc12 | . | . | ? | / | . | .
O=C1CCCN1c1ccc(S(=O)(=O)O)cc1 (tested in a mixture with another compound) | . | . | . | . | . | .
COc1ccc(F)cc1CN1CCN(C(=O)CCC(=O)Nc2nnc(CC(C)C)s2)CC1 | . | . | . | / | . | ?
O=C(Nc1ccc(Br)cc1)N1C[C@H]2C[C@@H](C1)c1cccc(=O)n1C2 | . | . | . | . | . | .
SMILES | DRD3 agonist | DRD3 antagonist | S2 tox | ATXN2 expr inh | IL-1B inflam inh | a7 integrin act | others
N#CC12CC(=O)N1Cc1cnnn1-c1ccccc12 (centres undefined) | . | . | . | . | . | /
CC(=O)c1cn(CCCOc2ccccc2)c2ccccc12 | . | . | ? | / | . | .
Fc1ccc(CNCCc2ccc3c(c2)OCO3)cc1 | . | . | / | / | . | .
CCOC(=O)[C@]12Cc3cc(OC)ccc3[C@H]1N(Cc1ccccc1)C(=O)c1cc(OC)ccc12 | . | . | ? | . | . | /
Nc1nc(F)nc2c1ncn2[C@@H]1O[C@H](CO)[C@@H](O)[C@@H]1O | . | . | . | 1.7µM! | . | / | SKNSH spheroid=0.46µM;SJ-GBM2 3D tox=0.29µM;Daoy 3D tox=0.36µM;TC32 3D caspase=3.6µM;TC32 3D tox=2µM;MG63 3D tox=0.2µM;RD spheroid=1.4µM
N#Cc1cc2c(nc1SCC(=O)Nc1cccc(C(F)(F)F)c1)C1CCN2CC1 | . | / | . | . | / | /
c1ccc(N2C3C4CC(C5CCCC54)C32)cc1 (centres undefined) | . | . | . | . | . | .
COC1=C[C@H]2C3=C([C@H]2C1=O)[C@H](NC(C)=O)CCc1cc(OC)c(OC)c(OC)c13 | / | / | . | / | / | /
Cc1cc(OCC(=O)OC(C)(C)C)c2c3c(c(=O)oc2c1)CCC3 | . | . | . | . | . | .
Cc1ccccc1CN1C(=O)CN=C(c2ccccc2)c2cc(Cl)ccc21 | . | / | / | / | / | /
CCc1ccc(-n2c(O)c(C(C)=O)c(=O)[nH]c2=O)cc1 (tested in a mixture with another compound) | . | . | . | . | . | .
c1cncc(CNCCN2CCNCC2)c1 | . | ? | . | . | . | .
O=C(Nc1ccccc1)c1c(O)c2c(n(Cc3ccco3)c1=O)CCCC2 | . | . | . | . | . | .
CC(CN1CCOCC1)OC(=O)Cc1ccccc1 (centres undefined) | . | . | . | . | . | ?
Cc1[nH]n(-c2ccccc2)c(=O)c1C(c1ccc([N+](=O)[O-])cc1)c1c(C)[nH]n(-c2ccccc2)c1=O | . | . | ? | . | . | .
